Residue numbers refer to the chain shown, from its start.
Experiments:
Experiment in all cases: PBM; 200 nM protein, PBS
Settings in all cases: dsDNA, one strand shown
VENTX [1] = biological target: T1, VENTX (Homo sapiens, UniProt O95231 78-163, R121Q)
T1 sequence: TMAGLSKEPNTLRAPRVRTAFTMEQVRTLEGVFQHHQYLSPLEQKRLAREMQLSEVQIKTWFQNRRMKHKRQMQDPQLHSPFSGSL

VENTX [2] = biological target: T2, VENTX (Homo sapiens, UniProt O95231 78-163)
T2 sequence: T1 sequence with Q44R

HOXA7 [3] = biological target: HOXA7 (Homo sapiens, UniProt P31268 116-202)
Chain of HOXA7 (Homo sapiens, UniProt P31268 116-202) (P31268 116-202): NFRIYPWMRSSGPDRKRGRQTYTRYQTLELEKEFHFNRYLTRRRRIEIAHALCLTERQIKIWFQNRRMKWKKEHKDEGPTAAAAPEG

VENTX [4] = biological target: T3, VENTX (Homo sapiens, UniProt O95231 78-163, Y115F)
T3 sequence: T1 sequence with Y38F, Q44R

HOXB6 [5] = biological target: HOXB6 (Homo sapiens, UniProt P17509 132-218, K202E)
Chain of HOXB6 (Homo sapiens, UniProt P17509 132-218, K202E) (P17509 132-218 K202E): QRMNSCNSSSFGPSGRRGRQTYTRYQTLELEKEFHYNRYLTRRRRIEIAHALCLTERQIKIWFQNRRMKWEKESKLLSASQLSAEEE

HOXA2 [6] = biological target: HOXA2 (Homo sapiens, UniProt O43364 129-215, R185K)
Chain of HOXA2 (Homo sapiens, UniProt O43364 129-215, R185K) (O43364 129-215 R185K): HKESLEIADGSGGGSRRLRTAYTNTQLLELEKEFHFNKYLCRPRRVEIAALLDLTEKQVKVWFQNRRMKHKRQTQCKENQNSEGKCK

VAX1 [7] = biological target: VAX1 (Homo sapiens, UniProt Q5SQQ9 86-172)
Chain of VAX1 (Homo sapiens, UniProt Q5SQQ9 86-172) (Q5SQQ9 86-172): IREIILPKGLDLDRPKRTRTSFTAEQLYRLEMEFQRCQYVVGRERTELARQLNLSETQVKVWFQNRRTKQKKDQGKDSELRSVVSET

VAX1 [8] = biological target: VAX1 (Homo sapiens, UniProt Q5SQQ9 86-172, T142I)
Chain of VAX1 (Homo sapiens, UniProt Q5SQQ9 86-172, T142I) (Q5SQQ9 86-172 T142I): as the sequence (Q5SQQ9 86-172) above, with T57I counted along it

HOXA7 [9] = biological target: HOXA7 (Homo sapiens, UniProt P31268 116-202, W177C)
Chain of HOXA7 (Homo sapiens, UniProt P31268 116-202, W177C) (P31268 116-202 W177C): as the sequence (P31268 116-202) above, with W62C counted along it

VAX1 [10] = biological target: VAX1 (Homo sapiens, UniProt Q5SQQ9 86-172, K157R)
Chain of VAX1 (Homo sapiens, UniProt Q5SQQ9 86-172, K157R) (Q5SQQ9 86-172 K157R): as the sequence (Q5SQQ9 86-172) above, with K72R counted along it

HOXB6 [11] = biological target: HOXB6 (Homo sapiens, UniProt P17509 132-218)
Chain of HOXB6 (Homo sapiens, UniProt P17509 132-218) (P17509 132-218): as the sequence (P17509 132-218 K202E) above, with E71K counted along it

HOXC10 [12] = biological target: HOXC10 (Homo sapiens, UniProt Q9NYD6 254-340)
Chain of HOXC10 (Homo sapiens, UniProt Q9NYD6 254-340) (Q9NYD6 254-340): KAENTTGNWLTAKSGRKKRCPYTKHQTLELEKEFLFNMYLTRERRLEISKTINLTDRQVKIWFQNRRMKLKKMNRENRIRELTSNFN

HOXC10 [13] = biological target: HOXC10 (Homo sapiens, UniProt Q9NYD6 254-340, K271E)
Chain of HOXC10 (Homo sapiens, UniProt Q9NYD6 254-340, K271E) (Q9NYD6 254-340 K271E): as the sequence (Q9NYD6 254-340) above, with K18E counted along it

PRRX1 [14] = biological target: PRRX1 (Homo sapiens, UniProt P54821 80-166, F113S)
Chain of PRRX1 (Homo sapiens, UniProt P54821 80-166, F113S) (P54821 80-166 F113S): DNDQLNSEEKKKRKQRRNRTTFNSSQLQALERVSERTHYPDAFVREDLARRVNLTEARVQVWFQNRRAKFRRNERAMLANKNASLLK

PRRX1 [15] = biological target: PRRX1 (Homo sapiens, UniProt P54821 80-166)
Chain of PRRX1 (Homo sapiens, UniProt P54821 80-166) (P54821 80-166): as the sequence (P54821 80-166 F113S) above, with S34F counted along it

HOXA2 [16] = biological target: HOXA2 (Homo sapiens, UniProt O43364 129-215, R185T)
Chain of HOXA2 (Homo sapiens, UniProt O43364 129-215, R185T) (O43364 129-215 R185T): as the sequence (O43364 129-215 R185K) above, with K57T counted along it

HOXA2 [17] = biological target: HOXA2 (Homo sapiens, UniProt O43364 129-215, Y150S)
Chain of HOXA2 (Homo sapiens, UniProt O43364 129-215, Y150S) (O43364 129-215 Y150S): as the sequence (O43364 129-215 R185K) above, with Y22S, K57R counted along it

HOXA2 [18] = biological target: HOXA2 (Homo sapiens, UniProt O43364 129-215)
Chain of HOXA2 (Homo sapiens, UniProt O43364 129-215) (O43364 129-215): as the sequence (O43364 129-215 R185K) above, with K57R counted along it

ALX4 [19] = biological target: ALX4 (Homo sapiens, UniProt Q9H161 200-286)
Chain of ALX4 (Homo sapiens, UniProt Q9H161 200-286) (Q9H161 200-286): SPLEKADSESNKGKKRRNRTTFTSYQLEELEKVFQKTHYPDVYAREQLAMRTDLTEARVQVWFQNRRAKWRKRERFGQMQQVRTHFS

PAX4 [20] = biological target: T4, PAX4 (Homo sapiens, UniProt O43316 9-242, R200K)
T4 sequence: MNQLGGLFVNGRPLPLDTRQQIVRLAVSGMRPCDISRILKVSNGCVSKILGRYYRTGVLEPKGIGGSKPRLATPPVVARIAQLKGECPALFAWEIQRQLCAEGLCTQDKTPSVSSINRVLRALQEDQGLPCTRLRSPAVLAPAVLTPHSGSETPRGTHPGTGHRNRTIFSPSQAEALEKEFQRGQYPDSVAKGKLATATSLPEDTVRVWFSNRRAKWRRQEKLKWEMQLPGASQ

PAX4 [21] = biological target: T5, PAX4 (Homo sapiens, UniProt O43316 9-242)
T5 sequence: T4 sequence with K192R

ALX4 [22] = biological target: ALX4 (Homo sapiens, UniProt Q9H161 200-286, Q225E)
Chain of ALX4 (Homo sapiens, UniProt Q9H161 200-286, Q225E) (Q9H161 200-286 Q225E): as the sequence (Q9H161 200-286) above, with Q26E counted along it

MSX2 [23] = biological target: MSX2 (Homo sapiens, UniProt P35548 130-214, R199I)
Chain of MSX2 (Homo sapiens, UniProt P35548 130-214, R199I) (P35548 130-214 R199I): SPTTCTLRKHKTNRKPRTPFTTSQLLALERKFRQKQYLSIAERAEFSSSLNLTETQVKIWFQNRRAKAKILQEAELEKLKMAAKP

PAX4 [24] = biological target: T6, PAX4 (Homo sapiens, UniProt O43316 9-242, R200Q)
T6 sequence: T4 sequence with K192Q

PAX4 [25] = biological target: T7, PAX4 (Homo sapiens, UniProt O43316 9-242, F177V)
T7 sequence: T4 sequence with F169V, K192R

MSX2 [26] = biological target: MSX2 (Homo sapiens, UniProt P35548 130-214)
Chain of MSX2 (Homo sapiens, UniProt P35548 130-214) (P35548 130-214): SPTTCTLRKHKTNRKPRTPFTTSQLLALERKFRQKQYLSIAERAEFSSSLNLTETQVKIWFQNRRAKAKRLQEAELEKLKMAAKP

PAX4 [27] = biological target: T8, PAX4 (Homo sapiens, UniProt O43316 9-242, F177Y)
T8 sequence: T4 sequence with F169Y, K192R

MSX2 [28] = biological target: MSX2 (Homo sapiens, UniProt P35548 130-214, F161Y)
Chain of MSX2 (Homo sapiens, UniProt P35548 130-214, F161Y) (P35548 130-214 F161Y): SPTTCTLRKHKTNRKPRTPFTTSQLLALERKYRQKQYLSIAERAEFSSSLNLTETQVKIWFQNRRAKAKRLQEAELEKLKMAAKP

PAX4 [29] = biological target: T9, PAX4 (Homo sapiens, UniProt O43316 9-242, R227W)
T9 sequence: T4 sequence with K192R, R219W

## GCCCATTA
VENTX [1]
  binding signal: 12.1 upbm affinity estimate (log intensity, higher = more binding, comparable within an allelic series)
VENTX [2]
  binding signal: 13 upbm affinity estimate (log intensity, higher = more binding, comparable within an allelic series)
HOXA7 [3]
  binding signal: 11.3 upbm affinity estimate (log intensity, higher = more binding, comparable within an allelic series)
VENTX [4]
  binding signal: 11.8 upbm affinity estimate (log intensity, higher = more binding, comparable within an allelic series)
HOXB6 [5]
  binding signal: 9.82 upbm affinity estimate (log intensity, higher = more binding, comparable within an allelic series)
HOXA2 [6]
  binding signal: 13.1 upbm affinity estimate (log intensity, higher = more binding, comparable within an allelic series)
VAX1 [7]
  binding signal: 12.8 upbm affinity estimate (log intensity, higher = more binding, comparable within an allelic series)
VAX1 [8]
  binding signal: 12.2 upbm affinity estimate (log intensity, higher = more binding, comparable within an allelic series)
HOXA7 [9]
  binding signal: 8.75 upbm affinity estimate (log intensity, higher = more binding, comparable within an allelic series)
VAX1 [10]
  binding signal: 12.5 upbm affinity estimate (log intensity, higher = more binding, comparable within an allelic series)
HOXB6 [11]
  binding signal: 11.8 upbm affinity estimate (log intensity, higher = more binding, comparable within an allelic series)

## GCGGGTCC
VENTX [1]
  binding signal: 8.12 upbm affinity estimate (log intensity, higher = more binding, comparable within an allelic series)
VENTX [2]
  binding signal: 8.25 upbm affinity estimate (log intensity, higher = more binding, comparable within an allelic series)
HOXC10 [12]
  binding signal: 10 upbm affinity estimate (log intensity, higher = more binding, comparable within an allelic series)
VENTX [4]
  binding signal: 8.16 upbm affinity estimate (log intensity, higher = more binding, comparable within an allelic series)
HOXC10 [13]
  binding signal: 10 upbm affinity estimate (log intensity, higher = more binding, comparable within an allelic series)

## CCGAGTCC
VENTX [1]
  binding signal: 8.15 upbm affinity estimate (log intensity, higher = more binding, comparable within an allelic series)
VENTX [2]
  binding signal: 8.13 upbm affinity estimate (log intensity, higher = more binding, comparable within an allelic series)
PRRX1 [14]
  binding signal: 9.18 upbm affinity estimate (log intensity, higher = more binding, comparable within an allelic series)
VENTX [4]
  binding signal: 8.08 upbm affinity estimate (log intensity, higher = more binding, comparable within an allelic series)
PRRX1 [15]
  binding signal: 9.67 upbm affinity estimate (log intensity, higher = more binding, comparable within an allelic series)

## CACTGGGG
VENTX [1]
  binding signal: 7.92 upbm affinity estimate (log intensity, higher = more binding, comparable within an allelic series)
VENTX [2]
  binding signal: 7.73 upbm affinity estimate (log intensity, higher = more binding, comparable within an allelic series)
HOXC10 [12]
  binding signal: 10 upbm affinity estimate (log intensity, higher = more binding, comparable within an allelic series)
VENTX [4]
  binding signal: 7.93 upbm affinity estimate (log intensity, higher = more binding, comparable within an allelic series)
HOXA2 [16]
  binding signal: 7.07 upbm affinity estimate (log intensity, higher = more binding, comparable within an allelic series)
HOXA2 [6]
  binding signal: 10.1 upbm affinity estimate (log intensity, higher = more binding, comparable within an allelic series)
HOXC10 [13]
  binding signal: 10 upbm affinity estimate (log intensity, higher = more binding, comparable within an allelic series)
HOXA2 [17]
  binding signal: 10.4 upbm affinity estimate (log intensity, higher = more binding, comparable within an allelic series)
HOXA2 [18]
  binding signal: 7.07 upbm affinity estimate (log intensity, higher = more binding, comparable within an allelic series)

## GCGCAGCA
VENTX [1]
  binding signal: 7.82 upbm affinity estimate (log intensity, higher = more binding, comparable within an allelic series)
VENTX [2]
  binding signal: 7.9 upbm affinity estimate (log intensity, higher = more binding, comparable within an allelic series)
VENTX [4]
  binding signal: 7.91 upbm affinity estimate (log intensity, higher = more binding, comparable within an allelic series)

## GGCCATTA
VENTX [1]
  binding signal: 11.6 upbm affinity estimate (log intensity, higher = more binding, comparable within an allelic series)
VENTX [2]
  binding signal: 12.3 upbm affinity estimate (log intensity, higher = more binding, comparable within an allelic series)
HOXA7 [3]
  binding signal: 11.2 upbm affinity estimate (log intensity, higher = more binding, comparable within an allelic series)
VENTX [4]
  binding signal: 11.4 upbm affinity estimate (log intensity, higher = more binding, comparable within an allelic series)
HOXB6 [5]
  binding signal: 9.75 upbm affinity estimate (log intensity, higher = more binding, comparable within an allelic series)
HOXA7 [9]
  binding signal: 8.67 upbm affinity estimate (log intensity, higher = more binding, comparable within an allelic series)
HOXB6 [11]
  binding signal: 11.8 upbm affinity estimate (log intensity, higher = more binding, comparable within an allelic series)

## GAAGCCGC
VENTX [1]
  binding signal: 8.12 upbm affinity estimate (log intensity, higher = more binding, comparable within an allelic series)
VENTX [2]
  binding signal: 8.07 upbm affinity estimate (log intensity, higher = more binding, comparable within an allelic series)
ALX4 [19]
  binding signal: 8.19 upbm affinity estimate (log intensity, higher = more binding, comparable within an allelic series)
PAX4 [20]
  binding signal: 9.31 upbm affinity estimate (log intensity, higher = more binding, comparable within an allelic series)
VENTX [4]
  binding signal: 8.31 upbm affinity estimate (log intensity, higher = more binding, comparable within an allelic series)
PAX4 [21]
  binding signal: 9.25 upbm affinity estimate (log intensity, higher = more binding, comparable within an allelic series)
ALX4 [22]
  binding signal: 8.07 upbm affinity estimate (log intensity, higher = more binding, comparable within an allelic series)
MSX2 [23]
  binding signal: 9.54 upbm affinity estimate (log intensity, higher = more binding, comparable within an allelic series)
PAX4 [24]
  binding signal: 9.31 upbm affinity estimate (log intensity, higher = more binding, comparable within an allelic series)
PAX4 [25]
  binding signal: 9.32 upbm affinity estimate (log intensity, higher = more binding, comparable within an allelic series)
MSX2 [26]
  binding signal: 9.58 upbm affinity estimate (log intensity, higher = more binding, comparable within an allelic series)
PAX4 [27]
  binding signal: 9.18 upbm affinity estimate (log intensity, higher = more binding, comparable within an allelic series)
MSX2 [28]
  binding signal: 9.63 upbm affinity estimate (log intensity, higher = more binding, comparable within an allelic series)
PAX4 [29]
  binding signal: 9.34 upbm affinity estimate (log intensity, higher = more binding, comparable within an allelic series)

## CGGGCGCC
VENTX [1]
  binding signal: 8.04 upbm affinity estimate (log intensity, higher = more binding, comparable within an allelic series)
VENTX [2]
  binding signal: 8.22 upbm affinity estimate (log intensity, higher = more binding, comparable within an allelic series)
VENTX [4]
  binding signal: 8.23 upbm affinity estimate (log intensity, higher = more binding, comparable within an allelic series)

From PMC11006913
